Assay outcomes as filed in PubChem BioAssay.
Shown are actives, neighbours in structure and some others; about 12% of the full set was active somewhere.
Pf growth 96h: inhibits malaria parasite growth, 96 h; P. falciparum luciferase reporter growth, 96 h; Potency, µM (doses to about 28.7 µM), inactives show at the top dose activity change, negative = inhibition, most hits filed as inhibitors; actives 6.9% (n = 320,000); also: % is scaled to controls: 0 for no effect and ±100 for the full control effect
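Two parasite generations (96 h, 37 C, 5% CO2) of compound exposure in infected erythrocytes (0.05% parasitemia, 2% hematocrit). Luciferase-reporter P. falciparum; decreased luminescence indicates inhibited growth, aimed at apicoplast-acting delayed death.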
Pf growth 48h: inhibits P. falciparum growth in the first generation, 48 h. P. falciparum luciferase growth in erythrocytes, 48 h. Potency, µM (highest dose often 28.7 µM), without a hit: at the highest dose activity change, negative = inhibition, usual class: inhibitors. actives 5.9% (n = 310,000); also: % is scaled to controls: 0 for no effect and ±100 for the full control effect
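Luciferase-expressing P. falciparum in infected erythrocytes (2% hematocrit, 0.1% parasitemia final) in RPMI 1640/0.5% Albumax were exposed to compound for 48 hours at 37 C, 5% CO2; growth read as luminescence.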
Sm TGR block: blocks Schistosoma mansoni thioredoxin glutathione reductase. purified TGR, DTNB reduction, TNB absorbance 405 nm. Potency, µM (highest dose often 114 µM), without a hit: top-dose activity change, negative = inhibition, usual class: inhibitors. actives 3% (n = 360,000). AID 485364; also: % is scaled to controls: 0 for no effect and ±100 for the full control effect; nearly all actives have a fitted effect of over 60% in size
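Kinetic colorimetric format: TGR-catalysed, NADPH-driven DTNB reduction monitored via TNB absorbance. Enzyme dispensed at 20 nM; compound exposure 15 min at room temperature before reaction start.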
SARS PLP yeast: inhibitors of SARS-CoV papain-like protease in yeast. S. cerevisiae expressing SARS-CoV PLpro, growth rescue. Potency, µM (doses to about 32.9 µM), without a hit: at the top dose activity, positive = growth rescue, hits mostly activators. actives 0.19% (n = 330,000). AID 485353; calls by dose curve; also: 0% is about no effect; nearly all actives have a fitted effect of over 55% in size
Active calls of the source: *; ? = inconclusive; . = no result given; [ ] = remark or other dose. Unless noted, calls follow the shape of the dose curve; as a rule, active = well fitted curve in the direction sought with a large enough effect; inconclusive = small, poorly fitted or top-dose-only effect, or another doubt; inactive = no such curve, though single readings can be large; an effect the other way counts as inactive or inconclusive. Potency is read from the fitted curve at half-maximal effect.

SMILES	Pf growth 96h	Pf growth 48h	Sm TGR block	SARS PLP yeast
COc1cccc2cc(C(=O)NCc3ccccc3)c(=N)oc12	0%	-5%	0%	?
CSC1=N/C(=C/c2cccnc2)C(=O)N1Cc1ccc(Cl)cc1	?	6.6µM*	?	0%
COc1ccccc1-c1c(C(F)(F)F)oc2c(CN(C)C)c(O)ccc2c1=O	?	?	1%	-3%
COCCn1c(=NC(=O)/C=C/c2ccccc2)sc2cc(NC(C)=O)ccc21	2.6µM*	?	-3%	15%
CCOP(=O)(OCC)c1nc(-c2cccc3ccccc23)oc1NCc1ccccc1	?	?	4%	-6%
O=C(COCc1cc(-c2cccs2)on1)NCc1ccc(Cl)cc1	.	.	-1%	.
C=CC[N+]1([C@H]2C[C@H]3[C@@H]4CC[C@H]5C[C@H](O)[C@@H](N6CCOCC6)C[C@]5(C)[C@H]4CC[C@]3(C)[C@H]2OC(C)=O)CCCC1	4.3µM*	6.7µM*	.	.
COc1cc(C)c(NC(=O)c2cc(C3CC3)nc3c2cnn3C(C)C)cc1OC	?	?	2%	-6%
N#CC1(NC(=O)COC(=O)C23CC4CC(CC(O)(C4)C2)C3)CCCCC1	23%	10%	-6%	?
COc1ccc(-c2csc(/C(C#N)=C\c3ccc(OC)c([N+](=O)[O-])c3)n2)cc1	-2%	-8%	2%	3%
COc1ccc(OC)c(S(=O)(=O)Nc2ccc(O)c3ccccc23)c1	.	1.2µM*	10µM*	-46%
C=C(C)CCC(C)N1CCC(n2nccc2NC(=O)CCOc2ccccc2)CC1 (centres undefined)	?	-5%	0%	14%
COc1ccc(-c2cc(C)no2)cc1S(=O)(=O)NCC1CCN(Cc2cc(C)ccc2C)CC1	?	?	-10%	?
Oc1ccc(Cl)cc1/C=N/c1nccs1	17%	17%	20µM*	-4%
CC(C)(C)c1ccc(CN(Cc2ccco2)Cc2nnnn2C2CCCC2)cc1	5.2µM*	9.3µM*	-25%	-2%
OC(CNCc1ccccc1)Cn1ccc2ccccc21 (centres undefined)	?	9.3µM*	0%	10%
Nc1cc(-c2ccco2)no1	?	-8%	28µM*	0%
COc1ccccc1CCNC(=O)c1cc(C2CC2)nc2c1cnn2C(C)C	10µM*	?	-3%	-3%
CCSc1nc(-c2ccc(OC)cc2)nc2c1Cc1c(CO)cnc(C)c1O2	.	.	-23%	.
Cn1c(=O)n(C)c2cc(N3CCOCC3)c(NC(=O)c3ccc(C(C)(C)C)cc3)cc21	.	.	0%	.
O=C(Cn1nc(Cl)nc1Cl)c1ccc(F)cc1	?	12µM*	9%	-1%
COc1ccc(NC(=O)Nc2cccc([N+](=O)[O-])c2)cc1Cl	26%	6.6µM*	-2%	-20%
CCOC(=O)NCc1ccc(S(=O)(=O)Nc2ccccc2C)cc1	13µM*	.	0%[11.4 µM]	-3%
COc1cccc2cc(C(=O)NCCc3ccccc3)oc12	32%	8.3µM*	-8%	6%
Cc1ccccc1C(=O)Nc1ccccc1NC(=O)c1ccccc1Br	-7%	?	16%	2%
SMILES	Pf growth 96h	Pf growth 48h	Sm TGR block	SARS PLP yeast
COc1ccccc1CNC(=O)/C=C/c1ccc(Br)o1	?	3%	2.2µM*	-1%
COc1ccc(NC(=O)/C=C/c2ccco2)cn1	181%	245%	8.9µM*	3%
CCc1ccc(N=C2NC(=O)CS2)cc1	9.3µM*	?	-8%	-5%
O=C(O)CCn1cc(C=C2C(=O)NC(=S)NC2=O)c(-c2cccc(Cl)c2)n1	1%	32%	32µM*	0%
CC(C)NC(NC(=O)Cc1ccccc1)C(Cl)(Cl)Cl (centres undefined)	-5%	6%	9%	0%
Cc1cccc(Nc2nnc(-c3ccc(C)c(S(=O)(=O)N4CCOCC4)c3)c3ccccc23)c1	.	.	-3%	.
CC(C)[C@H](NC(=O)[C@H](Cc1ccccc1)n1c(=O)[nH]c2ccccc2c1=O)C(=O)N1CCC[C@@H]1C(=O)O	14%	22%	-18%	2%
O=C(NCc1ccc2c(c1)OCO2)C1CC(=O)N(CCc2ccc(Cl)cc2)C1 (centres undefined)	0%	-2%	1%	2%
COc1ccc(N2CC3=C(C2=O)C(c2ccc(Br)cc2)NC(=O)N3C)cc1 (centres undefined)	.	.	1%	.
O=C(NCc1cccnc1)C1CCCN(S(=O)(=O)c2cccc3nsnc23)C1 (centres undefined)	10µM*	-6%	-7%	22%
CCn1c(=O)cc(SCC(=O)Nc2ccc3c(c2)OCCO3)c2ccccc21	.	83%	2%	6%
